High-throughput results deposited in PubChem BioAssay by several laboratories.
Rv3671c inh – Rv3671c serine protease inhibitors, primary screen, biochemical, fluorescence polarization, M. tuberculosis H37Rv. P9WHR9. inhibition, % at 5.96 µM. 0.048% of 320,000 active. AID 2606, 2010; in the data active = inhibition above about 38%;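 note: extracellular domain of Rv3671c used as enzyme; 0% = enzyme with DMSO and 100% = no enzyme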
UGM FP inh – M. tuberculosis UGM enzyme inhibitors, primary screen, biochemical, fluorescence polarization, single point | UDP-galactopyranose mutase (Mycobacterium tuberculosis (strain ATCC 25618 / H37Rv)), … | purified UGM, fluorescence polarization probe displacement | inhibition, % at 10 µM | 0.06% of 320,000 active | AID 504406, 2011; in the data active = inhibition above about 10%, passing the limit was not always enough
GDH-TPI counter-1 – GDH-TPI coupling enzyme inhibitors, primary screen, artefact control for M. tuberculosis FBA inhibitor project, biochemical, absorbance, full deck; GDH-TPI coupled enzyme counterscreen, NADH absorbance; AID 588335, 2011; inhibition, % at 4.8 µM; 1.2% of 360,000 active; in the data active = inhibition above about 30%;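 note: 0% = DMSO wells and 100% = wells lacking the enzyme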
Mtb FBA inh – Mtb FBA enzyme inhibitors, primary screen, biochemical, fluorescence, strain H37Rv; Fructose-bisphosphate aldolase (Mycobacterium tuberculosis (strain ATCC 25618 / H37Rv)), …; 2.3% of 360,000 active; inhibition, % at 1 µM; purified M. tuberculosis FBA, fluorescence read-out; AID 588726, 2011;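 note: 0% = vehicle and 100% = reference inhibitor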
Target sequence (P9WQA3 whole entry, looked up): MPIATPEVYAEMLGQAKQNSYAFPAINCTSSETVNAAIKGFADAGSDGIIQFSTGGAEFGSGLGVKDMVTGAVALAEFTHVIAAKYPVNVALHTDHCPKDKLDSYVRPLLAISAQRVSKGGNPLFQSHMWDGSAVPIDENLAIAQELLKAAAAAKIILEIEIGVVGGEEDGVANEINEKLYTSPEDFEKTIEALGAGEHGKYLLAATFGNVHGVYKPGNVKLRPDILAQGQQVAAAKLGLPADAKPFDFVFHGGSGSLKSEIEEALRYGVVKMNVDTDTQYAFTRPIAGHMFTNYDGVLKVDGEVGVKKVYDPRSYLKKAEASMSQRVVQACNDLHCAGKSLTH
Mtb FBA confirm – M. tuberculosis aldolase blockers, biochemical, fluorescence, strain H37Rv, confirmation; shares compounds with Mtb FBA inh; purified M. tuberculosis FBA, fluorescence read-out; inhibition, % at 1 µM; 78% of 5,600 active;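 note: 0% = vehicle wells and 100% = reference inhibitor wells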
GDH-TPI counter-2 – GDH-TPI coupling enzyme inhibitors, artefact control for M. tuberculosis FBA inhibitor project, biochemical, fluorescence, high throughput | AID 652141, 2013 | 81% of 5,600 active | inhibition, % at 1 µM | GDH-TPI coupled enzyme counterscreen | shares compounds with Mtb FBA inh; in the data active = inhibition above about 10%
* = called active by the depositor; x = not tested or not shown; + = active, no number. In the library only some 3.5% were active in any assay of this set; here they are far more common. Cut-off read from the data, not from the text of the source, unless noted: active = inhibition above about 27%; inactive = the rest.

SMILES	Rv3671c inh	UGM FP inh	GDH-TPI counter-1	Mtb FBA inh	Mtb FBA confirm	GDH-TPI counter-2
N#Cc1c(NC(=O)c2ccc(Br)o2)n(-c2ccccc2)c2nc3ccccc3nc12	-178	5	12	48*	34*	25*
CC1Cc2nc(SCC(=O)NCC3CCCO3)n(-c3ccc(F)cc3)c(=O)c2S1 (configuration not stated)	-7	-1	3	1	x	x
COc1ccc(NC(C)=O)cc1NC(=O)c1ccc(C#N)cc1	-4	1	6	1	x	x
CC(=O)Nc1cc(-c2ccc(C(=O)N3CCOCC3)cc2)cn2c(-c3ccc(F)c(Cl)c3)cnc12	x	x	4	-1	x	x
C[C@]12c3[nH]c4cc(-c5ccco5)ccc4c3CCN1C(=O)[C@@H](CC(=O)NCc1ccco1)C[C@@H]2C(=O)N1CCOCC1	x	x	7	31*	174*	148*
CC(=O)C1=C(O)C(=O)N(c2cccc(Br)c2)C1c1ccccc1Cl (configuration not stated)	-5	-2	11	0	x	x
Cc1cc(C)nc(NC(=O)Cc2cccs2)n1	-9	0	15	32*	113*	87*
COc1ccc(-c2oc3ccccc3c2C(=O)OCc2ccccc2)cc1	-6	1	7	99*	+	175*
CCN(CC)c1ccc(C2C(C(=O)OCCOC(C)C)=C(C)NC3=C2C(=O)CCC3)cc1 (configuration not stated)	-5	-1	11	1	x	x
CCOC(=O)c1cn2cccnc2n1	6	0	11	104*	151*	134*
COc1cccc(OC)c1-c1nnc(-c2cn(C)c3ccccc23)o1	8	3	-4	80*	+	178*
COc1ccc(NC(=O)C(C)N=C2NS(=O)(=O)c3ccccc32)cc1S(N)(=O)=O (configuration not stated)	-4	4	4	-1	x	x
N#CC1=C(N)SC(N)=C(C#N)C1c1ccc(C(F)(F)F)cc1	15	0	x	x	x	x
COC(=O)COc1cc(Br)c(/C=C2/SC(=O)N(CC(=O)N3CCCC3)C2=O)cc1OC	1	0	29	0	x	x
O=c1oc(CCO)cc2ccc(C#Cc3ccsc3)cc12	-1	2	8	45*	82*	52*
COc1cc(OC)cc(-c2c(C#Cc3ccsc3)c3cc(-c4cc(F)cc(F)c4)ccc3n2C)c1	-6	0	8	0	x	x
CCCn1c(=O)[nH]c(=O)c2c(C(=O)OCC)cc(-c3cccs3)nc21	3	1	9	89*	100*	87*
N#C/C(=C\c1c(Oc2ccccc2Cl)nc2ccccn2c1=O)C(=O)NC1CCS(=O)(=O)C1 (configuration not stated)	-3	0	3	15	x	x
COc1ccc(-c2cc(-c3nc4ccccn4c3NCc3ccccc3)ccc2OC)cc1	0	3	-3	36*	167*	136*
COC(=O)c1cccc(NC(=O)C(C)(C)C)c1	-3	0	8	36*	+	+
CCC(NC(=O)c1ccccc1O)c1ccccc1 (configuration not stated)	-7	0	-1	43*	168*	120*
COCCNC(=S)N(CCCO)Cc1cc2cc3c(cc2[nH]c1=O)OCCO3	10	3	9	14	x	x
CCN(CC)c1ccc(CN(C(=O)c2cccs2)C2CCS(=O)(=O)C2)cc1 (configuration not stated)	-10	2	3	3	x	x
COc1ccc(/C=N/NC(=O)OC(C)(C)C)cc1OC	-13	1	-1	6	x	x
Cc1c(CC(=O)O)c(=O)oc2cc3occ(-c4ccc(F)cc4)c3cc12	2	-4	10	4	x	x
SMILES	Rv3671c inh	UGM FP inh	GDH-TPI counter-1	Mtb FBA inh	Mtb FBA confirm	GDH-TPI counter-2
CCCn1nc2cc(C(=O)NCc3ccc(C)cc3)ccc2c1OCC	-4	-1	1	52*	86*	63*
Cn1c2ccc(F)cc2c2ncn(CC3CCCO3)c(=O)c21 (configuration not stated)	-2	0	17	27*	176*	180*
CC1(C)Oc2ccc3ccc(=O)oc3c2C[C@H]1O	5	1	16	88*	149*	113*
Cc1ccc(S(=O)(=O)N/N=C\c2ccc3c(c2)OCO3)cc1	0	0	17	1	x	x
CCOc1cc(O)c(-c2[nH]ncc2-c2nc(C)cs2)cc1CC	-1	0	5	0	x	x
COc1cc(OC)cc(-c2c(C#Cc3ccsc3)c3cc(-c4cc(OC)c(OC)c(OC)c4)ccc3n2C)c1	-4	-2	14	47*	6	3
O=C1c2ccccc2NC(c2ccccc2O)N1O (configuration not stated)	-4	0	-12	3	x	x
COc1ccc(C)cc1S(=O)(=O)Nc1cccc(-c2cn3cccnc3n2)c1	-2	2	12	89*	5	-6
CC(C#N)(NC(=O)COC(=O)c1ccccc1NCCO)C1CC1 (configuration not stated)	1	-2	11	99*	52*	39*
COCCCN1CN(S(=O)(=O)c2ccc(C)cc2C)c2nc3ccccc3nc21	0	0	32*	28*	71*	69*
Cc1noc(C)c1S(=O)(=O)NC(=O)C1(C)CCN1C(=O)Cc1ccc(Cl)cc1Cl (configuration not stated)	x	x	-7	0	x	x
Cc1ccc(CCNC(=O)c2coc3nc4ccccc4nc23)cc1	-14	3	10	58*	99*	72*
CCOC(=O)COc1ccc(-c2nnc(-c3ccccc3)o2)cc1	-2	3	7	59*	41*	35*
Cc1ccc(F)c(S(=O)(=O)NC(=O)C2(C)CCN2C(=O)c2ccc(C3CCCCC3)cc2)c1 (configuration not stated)	x	x	-3	2	x	x
O=C(Nc1nnc(-c2ccc(Cl)cc2)o1)c1cccc(N2C(=O)CCC2=O)c1	-12	-1	8	4	x	x
Cc1cc(OCC(=O)N2CCC(C(N)=O)CC2)c2c(C)cc(=O)oc2c1	-6	3	9	33*	17	15*
Nc1c(-c2ccccc2)nc(Cl)nc1-c1ccccc1	-1	1	12	43*	-3	-2
CCC(=O)N(c1nnc(SCC(=O)c2ccc[nH]2)s1)C1CC1	-1	0	9	-1	x	x
CC(OC(=O)Cn1cnc2c1c(=O)n(C)c(=O)n2C)C(=O)NC(C)c1ccc(Cl)cc1Cl (configuration not stated)	-4	0	6	2	x	x
